Laboratory results: PubChem BioAssay (NCATS)
Results filed as inconclusive are left out. Active and inactive are the calls of the source. The call rests on the fitted dose curve; in most records, active means well fitted cell-killing curve with a large enough effect; inconclusive means small, poorly fitted or top-dose-only effect, or effect the other way; inactive means flat fitted curve, though single readings scatter.

test system: CAOV3; experiment: Primary qHTS to identify gynecologic anti-cancer compounds using libraries of approved drugs and bioactive compounds (AID 1345084); settings: Gynecologic cancer cell panel viability, ATPlite luminescence, 48 h; series mostly up to 57.5 µM; activity change, negative = cytotoxicity: at the top concentration; further: nearly all actives have a fitted effect of over 55% in size
Text: National Center for Advancing Translational Sciences [NCATS] Assay Overview: Chemotherapeutic drug responses vary from cancer to cancer and from patient to patient. These variations could be caused by a number of factors including patient genomic background, tumor mutations, tumor heterogeneity, and aspects of drug treatment. Chemotherapeutic drug resistance is also a common issue and can lead to ineffective treatment and patient death. Here we have profiled the cell killing effects of thousands of compounds to characterize the responses in three gynecological cancers, identify cancer-selective compounds, and understand the diversity of responses to these compounds from pan-cancer suppressors to single cell line selective compounds. In this assay, we screened a 7,914 compound drug library that included approved drug and bioactive compounds in six ovarian, three cervical, and […] placental cancer cell lines using the ATPlite assay for cell viability. […] The cervical cancer cell lines included HeLa, Ca Ski, and C-33 A. The placental cancer cell lines included JEG-3. HEK 293T cells were used as the control cell line to determine the selectivity index. ATPlite is a luminescence based assay reliant on the conversion of a luciferase substrate to light in the presence of ATP. As a cytotoxic compound will suppress growth and decrease the number of cells, the concentration of ATP will decrease, and less light signal will be detected in the well.
Assay Protocol Summary: 1,000 cells in 4 uL of media were dispensed into white, solid bottom 1536-well plates using a Multidrop Combi (Thermo Scientific). The Assay plates were incubated for 16 hours at 37 C with 5% CO2 in assay plates, followed by the addition of 23 nL of DMSO or drug dissolved in DMSO. Each compound was assayed in five concentrations (0.092, 0.46, 2.3, 11.5, and 57.5 uM), using the automated Wako 1536 Pin Tool workstation and incubated at 37 C with 5% CO2 48 hours. 4 uL of ATPlite, the ATP monitoring reagent, was then added to the each well of the assay plates using the Multidrop Combi reagent dispenser followed by incubation for 15 minutes at room temperature. The resulting luminescence was measured using the ViewLux plate reader.
On the % scale 0 is the no-effect control and ±100 the full control effect; potency means the concentration at half of the fitted maximal effect.

SMILES	activity change, negative = cytotoxicity	Potency
COc1cc(/C=C2\CC[C@H]3COC[C@@H](c4cc(F)c(F)c(F)c4)N3C2=O)ccc1-n1cnc(C)c1	13.5% (inactive)	
C/C1=C\[C@@H](C)C[C@@H](C)[C@@H](Cc2cnco2)OC(=O)/C(C)=C/[C@@H](C)C[C@@H](C)[C@@H](Cc2cnco2)OC1=O	-23.8% [at 25.3 µM] (inactive)	
CC[N+]1(C/C2=C/CCCCCC2)CCC(NC(=O)C2c3cc(Cl)ccc3Oc3ccc(Cl)cc32)CC1 (stereo not given)	-2.63% (inactive)	
c1cc(NCCc2c[nH]c3ccccc23)cc(Nc2ccncc2)c1	-24.8% (inactive)	
Cn1cc(-c2cnn3c(N)c(Br)c([C@@H]4CCCNC4)nc23)cn1	-30.8% (inactive)	
O=C(CNC(=O)c1cccc(C(F)(F)F)c1)N[C@@H]1CCN(Cc2ccc(Cl)cc2)C1	0.197% (inactive)	
CCCCC1CCC(c2nc(-c3ccncc3)no2)CC1 (stereo not given)	12% (inactive)	
O=C(Nc1ccc2[nH]c(=O)oc2c1)C(=O)N1CCC(Cc2ccc(F)cc2)CC1	8.05% (inactive)	
Cc1csc(N(C(=O)CSc2ccc(-c3ccccc3)nn2)C2CC2)n1	-4.34% (inactive)	
NS(=O)(=O)Nc1ncnc(OCCOc2ncc(Br)cn2)c1-c1ccc(Br)cc1	0.236% (inactive)	
COC1C(OC(=O)/C=C/C=C/C=C/C=C/C(=O)O)CCC2(CO2)C1C1(C)OC1CC=C(C)C (stereo not given)	-22.9% [at 25.3 µM] (inactive)	
C[C@@H]1C[C@H](C)CN(CCC(=O)Nc2ccc(Br)cc2)C1	-17.6% (inactive)	
Cc1cc(C)c(S(=O)(=O)n2cc(C)cc2C)c(C)c1	-9.6% (inactive)	
O=C(Nc1ccccc1C(=O)Nc1ccc(CCO)cc1)c1ccc([N+](=O)[O-])cc1	-5.39% (inactive)	
CCOc1nc(NC(=O)Cc2cc(OC)ccc2OC)cc(N)c1C#N	18.3% (inactive)	
CN(C)CCOC(C)(c1ccccc1)c1ccc(Cl)cc1 (stereo not given)	-19.7% (inactive)	
COC(=O)c1sccc1S(=O)(=O)Nc1ccc(Nc2ccccc2)cc1OC	11.9% (inactive)	
CCCCOc1ccc(S(=O)(=O)n2c(C)nc3ccccc32)cc1	29.7% [at 25.3 µM] (inactive)	
CCc1cnc(N2CCC(c3nc(COc4ccc(-n5cnnn5)cc4)cs3)CC2)nc1	20% (inactive)	
CCOc1ccc(-n2c(C(C)N(Cc3cccnc3)C(=O)Cc3ccc(F)c(C(F)(F)F)c3)nc3ncccc3c2=O)cc1 (stereo not given)	10.6% (inactive)	

SMILES	activity change, negative = cytotoxicity	Potency
CC1(C)CCC(C)(C)c2cc(C#Cc3ccc(C(=O)O)cc3)ccc21	7.33% (inactive)	
OC1(CN2CCC(COc3noc4cccc(O[C@@H]5CCOC5)c34)CC2)CCOCC1	-2.97% (inactive)	
Cc1cc(N2CCOCC2)ccc1Nc1nc(NC2CCCCC2)c2[nH]cnc2n1	-1.44% (inactive)	
CC1CCCC(O)CCC/C=C/c2cc(OS(=O)(=O)O)cc(O)c2C(=O)O1 (stereo not given)	-6.92% [at 38.5 µM] (inactive)	
Cc1ccc(N2CCN(CCC3NC(=O)c4ccccc43)CC2)cc1C (stereo not given)	2.42% (inactive)	
C/C(=C/CO)CCC1C(C)CCC2C(C)(C)CCCC12C (stereo not given)	2.51% (inactive)	
COc1cc(N2CCC(N3CCN(C)CC3)CC2)ccc1Nc1ncc(Cl)c(Nc2ccccc2P(C)(C)=O)n1		2.24 µM (active)
COc1ccc(CCO[C@@H]2O[C@H](CO[C@H]3OC[C@](O)(CO)[C@H]3O)[C@@H](OC(=O)/C=C/c3ccc(O)c(O)c3)[C@H](O[C@@H]3O[C@@H](C)[C@H](O)[C@@H](O)[C@H]3O)[C@H]2O)cc1OC	-8.05% [at 25.3 µM] (inactive)	
C=C1CC[C@@H](O)[C@]2(C)C[C@H]3OC(=O)C(=C)[C@H]3CC12 (stereo not given in full)	3.55% (inactive)	
Cc1onc(-c2ccccc2)c1C(=O)N1CCN(c2ccc([N+](=O)[O-])cc2Cl)CC1	-7.18% (inactive)	
C=C1C(=O)O[C@@H]2C3C(=C(C)[C@@H](O)[C@@H](OC(=O)/C(=C/C)COC(C)=O)[C@@H]12)C(=O)[C@H]1O[C@@]31C (stereo not given in full)		8.91 µM (active)
Cc1noc(-c2ccc(-c3ccc(CC(=O)O)cc3)cc2)c1NC(=O)O[C@H](C)c1ccccc1Cl	5.18% (inactive)	
COc1cc(C(=O)O)ccc1NC(=O)C1NC(CC(C)(C)C)C(C#N)(c2ccc(Cl)cc2F)C1c1cccc(Cl)c1F (stereo not given)	-4.57% (inactive)	
Cn1cc(-c2ccc(F)c(C(F)(F)F)c2)nc1C1CCN(c2ncnc3[nH]ncc23)CC1	-21.2% [at 25.3 µM] (inactive)	
CC1(C)Oc2ncnc(N)c2N=C1c1ccc(C23CCC(CC(=O)O)(CC2)CC3)cc1	-13.7% (inactive)	
Cn1ccc(NC(=O)c2cc(Oc3ccc(C(=O)N4CCC4)c(F)c3)c3c(c2)OC(C)(C)C3)n1	-1.36% (inactive)	
CN1CCN(C(=O)CN[C@@H]2C[C@H]2c2ccc(OCc3ccccc3)cc2)CC1	2.23% (inactive)	
Fc1ccc(CN2CCC(Nc3ccc(C(F)(F)F)nn3)CC2)cc1F	21% (inactive)	
COc1ccc(-n2c(SCCCN3C(=O)c4cccc5cccc(c45)C3=O)nnc2-c2ccncc2)cc1	7.02% (inactive)	
CC(C)c1ccccc1OC(=O)NCCc1ccc2ccccc2c1	3.64% (inactive)	
